Source: the supplement of paper PMC6992640
± gives the standard deviation of the averaged measurements.

How the values were obtained:
Test in all cases: cell viability (% of vehicle); higher = less cytotoxic
Conditions in all cases: 10 µM; 72 h
HCI01 = system: HCI01 (cells of a triple-negative basal-like breast cancer xenograft)
HCI03 = system: HCI03 (cells of an ER-positive luminal breast cancer xenograft)
HCI09 = system: HCI09 (cells of a triple-negative luminal androgen receptor type breast cancer xenograft)
HCI11 = system: HCI11 (cells of an ER-positive luminal breast cancer xenograft)
HCI13 = system: HCI13 (cells of an ER-positive luminal breast cancer xenograft)
HCI16 = system: HCI16 (cells of a triple-negative basal-like breast cancer xenograft)
UCD52 = system: UCD52 (cells of a triple-negative basal-like breast cancer xenograft)
WHIM2 = system: WHIM2 (cells of a triple-negative basal-like breast cancer xenograft)
WHIM30 = system: WHIM30 (cells of a triple-negative basal-like breast cancer xenograft)
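Note: PDX cells carrying CMV promoter-driven luciferase, viability read as total photon flux per second by IVIS imaging following D-luciferin, vehicle control 0.1% DMSO.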

Row | SMILES | cell viability (HCI01) | cell viability (HCI03) | cell viability (HCI09) | cell viability (HCI11) | cell viability (HCI13) | cell viability (HCI16) | cell viability (UCD52) | cell viability (WHIM2) | cell viability (WHIM30)
1 | O=c1ncnc2[nH][nH]cc1-2 [Allopurinol] | 111 ± 8.6 | 132 | 94.3 ± 13 | 110 | 98.9 ± 12 | 103 | 84.5 ± 3.3 | 97.49 ± 0.5 | 122 ± 8.1
2 | CCOC(=O)C(CCc1ccccc1)NC1CCc2ccccc2N(CC(=O)O)C1=O.Cl (centres undefined) [Benazepril HCl] | 107 ± 11 | 159 | 130 ± 41 | 93.5 | 196 ± 40 | 161 | 130 ± 7.6 | 107 ± 13 | 170 ± 22
3 | Cl.c1ccc(CC2=NCCN2)cc1 [Tolazoline HCl] | 94.2 ± 1.9 | 100 | 92 ± 13 | 91.4 | 118 ± 8.5 | 115 | 92.7 ± 2.9 | 105 ± 5.3 | 87.3 ± 5
4 | CCCS(=O)(=O)Nc1ccc(F)c(C(=O)c2c[nH]c3ncc(-c4ccc(Cl)cc4)cc23)c1F [Vemurafenib (PLX4032, RG7204)] | 118 ± 12 | 195 | 114 ± 7.1 | 98.3 | 106 ± 4.2 | 102 | 108 ± 1.8 | 102.2 ± 0.85 | 185 ± 5.3
5 | CC1(C)SC2C(NC(=O)C(NC(=O)N3CCNC3=O)c3ccccc3)C(=O)N2C1C(=O)[O-].[Na+] (centres undefined) [Azlocillin sodium salt] | 97.6 ± 24 | 131 | 104 ± 17 | 104 | 76.5 ± 9.1 | 130 | 97.766 ± 0.039 | 106 ± 29 | 125 ± 12
6 | CCC1C(O)C2C3CCC(C(C)CCC(=O)O)C3(C)CCC2C2(C)CCC(O)CC12 (centres undefined) [Obeticholic Acid] | 137 ± 53 | 149 | 77.56 ± 0.36 | 112 | 81.8 ± 14 | 145 | 98.9 ± 10 | 120 ± 1.9 | 151 ± 2.4
7 | Cc1cccc(-c2nn3c(c2-c2ccnc4ccc(C(N)=O)cc24)CCC3)n1 | 117 ± 2.1 | 90.1 | 115 ± 56 | 98.7 | 56.3 ± 6.4 | 89.8 | 73.1 ± 3.3 | 147 ± 41 | 111 ± 3
8 | Cc1c(F)cc(C(=O)NC2CC2)cc1-c1ccc(C(=O)NCC(C)(C)C)cn1 [Losmapimod] | 84 ± 16 | 91.4 | 84.4 ± 21 | 60 | 71 ± 2.2 | 81.6 | 58.1 ± 1.8 | 76.5 ± 16 | 101 ± 6.2
9 | CCC(C)C(=O)OC1CC(O)C=C2C=CC(C)C(CCC(O)CC(O)CC(=O)[O-])C21.[Na+] (centres undefined) [Pravastatin sodium] | 142 ± 13 | 184 | 126 ± 28 | 113 | 142.3 ± 0.11 | 152 | 100 ± 3.8 | 105 ± 20 | 156 ± 1.8
10 | CC(=O)O.CC(O)C(CO)NC(=O)C1CSSCC(NC(=O)C(N)Cc2ccccc2)C(=O)NC(Cc2ccccc2)C(=O)NC(Cc2c[nH]c3ccccc23)C(=O)NC(CCCCN)C(=O)NC(C(C)O)C(=O)N1 (centres undefined) [Octreotide acetate] | 86.6 ± 6.2 | 135 | 87.9 ± 14 | 95.4 | 87.9 ± 3.6 | 90.1 | 84.3 ± 9.8 | 86.9 ± 20 | 102 ± 15
11 | CC1OC(OCC2OC(Oc3c(-c4ccc(O)c(O)c4)oc4cc(O)cc(O)c4c3=O)C(O)C(O)C2O)C(O)C(O)C1O (centres undefined) [Rutin] | 107 ± 32 | 128 | 101 ± 9.8 | 102 | 118 ± 8.5 | 138 | 103 ± 14 | 122 ± 9.8 | 101 ± 13
12 | Cc1cc(C)c2c(c1)C(N(Cc1cc(C(F)(F)F)cc(C(F)(F)F)c1)c1nnn(C)n1)CCCN2CC1CCC(C(=O)O)CC1 (centres undefined) | 41.2 ± 16 | 135 | 61.9 ± 53 | 98.5 | 51.4 ± 8.7 | 139 | 119 ± 2.1 | 91.8 ± 4.9 | 110 ± 6.3
13 | CC(=O)C1CCC2C3CC=C4CC(O)CCC4(C)C3CCC12C (centres undefined) [Pregnenolone] | 141 ± 20 | 126 | 76 ± 7 | 84.5 | 175 ± 44 | 111 | 75.4 ± 2.4 | 99 ± 3.8 | 116 ± 19
14 | NC(=O)C1CCCc2c1[nH]c1ccc(Cl)cc21 (centres undefined) | 145 ± 13 | 182 | 102 ± 2.3 | 128 | 148 ± 9 | 121 | 128 ± 12 | 141 ± 7.4 | 161 ± 24
15 | COc1nc(C)cnc1NS(=O)(=O)c1cccnc1-c1ccc(-c2nnco2)cc1 [Zibotentan (ZD4054)] | 122 ± 15 | 116 | 105 ± 9.6 | 117 | 125 ± 12 | 125 | 97.9 ± 1.1 | 85.7 ± 3.5 | 139 ± 6.9
16 | CC(=O)Oc1ccc(C(c2ccc(OC(C)=O)cc2)c2ccccn2)cc1 [Bisacodyl] | 53.2 ± 14 | 130 | 30.9 ± 6.2 | 50.3 | 184 ± 16 | 70.9 | 80.9 ± 17 | 111 ± 43 | 76.5 ± 1.4
17 | OCCN(CCO)c1nc(N2CCCCC2)c2nc(N(CCO)CCO)nc(N3CCCCC3)c2n1 [Dipyridamole] | 90.2 ± 14 | 116 | 87.4 ± 23 | 105 | 96.2 ± 6.1 | 150 | 89.6 ± 3.4 | 112 ± 34 | 142 ± 12
18 | NC(CO)(CO)CO [Trometamol] | 86.3 ± 6.3 | 114 | 94.9 ± 21 | 91.5 | 58.4 ± 13 | 104 | 86 ± 7 | 99.2 ± 16 | 113 ± 12
19 | CCCC(CCC)C(=O)O.CCCC(CCC)C(=O)[O-].[Na+] [Divalproex Sodium] | 112 ± 1.5 | 116 | 96.4 ± 23 | 111 | 114 ± 41 | 94.5 | 86.1 ± 2.9 | 80.1 ± 16 | 90.4 ± 14
20 | COS(=O)(=O)[O-].C[N+]1(C)CCC(=C(c2ccccc2)c2ccccc2)CC1 [Diphemanil Methylsulfate] | 101 ± 3 | 121 | 97.8 ± 12 | 109 | 119 ± 5.8 | 84.7 | 94.5 ± 13 | 96.7 ± 19 | 161.9 ± 0.26
21 | CCC(CO)NCCNC(CC)CO.Cl.Cl (centres undefined) [Ethambutol HCl] | 98.6 ± 2.4 | 122 | 102 ± 7.8 | 103 | 146 ± 15 | 102 | 86.7 ± 3 | 93.4 ± 21 | 153 ± 7.2
